# High-throughput results: PubChem BioAssay, Johns Hopkins Ion Channel Center
# CHT block – inhibitors of human choline transporter CHT | High affinity choline transporter 1 (Homo sapiens), Q9GZV3 | hit rate 0.86% among 310,000 | CHT-expressing cells, membrane potential dye, choline response; hits give low values | B-score at 10 µM;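 active means B-score over 3 SD under the library average, and starting fluorescence ratio not unusually high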;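 further: choline stimulus applied at its EC90 after an EC20 pre-addition; B-score computed on integrated fluorescence ratio after choline addition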
# TMEM16A inh – TMEM16A chloride channel inhibitors, primary screen, cell-based, HTS; Anoctamin-1 (Mus musculus), Q8BHY3; HEK293 TMEM16A/YFP iodide influx fluorescence, ionomycin; normalized B-score (activity score, 25-100; higher = stronger inhibition) at 10 µM; hit rate 1.2% among 310,000;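 active means ratio plate-corrected score three or more library SD toward inhibition, starting fluorescence score within five deviations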;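 further: score derived from kinetic fluorescence span divided by baseline fluorescence per well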
# Target sequence (Q8BHY3 whole entry, looked up): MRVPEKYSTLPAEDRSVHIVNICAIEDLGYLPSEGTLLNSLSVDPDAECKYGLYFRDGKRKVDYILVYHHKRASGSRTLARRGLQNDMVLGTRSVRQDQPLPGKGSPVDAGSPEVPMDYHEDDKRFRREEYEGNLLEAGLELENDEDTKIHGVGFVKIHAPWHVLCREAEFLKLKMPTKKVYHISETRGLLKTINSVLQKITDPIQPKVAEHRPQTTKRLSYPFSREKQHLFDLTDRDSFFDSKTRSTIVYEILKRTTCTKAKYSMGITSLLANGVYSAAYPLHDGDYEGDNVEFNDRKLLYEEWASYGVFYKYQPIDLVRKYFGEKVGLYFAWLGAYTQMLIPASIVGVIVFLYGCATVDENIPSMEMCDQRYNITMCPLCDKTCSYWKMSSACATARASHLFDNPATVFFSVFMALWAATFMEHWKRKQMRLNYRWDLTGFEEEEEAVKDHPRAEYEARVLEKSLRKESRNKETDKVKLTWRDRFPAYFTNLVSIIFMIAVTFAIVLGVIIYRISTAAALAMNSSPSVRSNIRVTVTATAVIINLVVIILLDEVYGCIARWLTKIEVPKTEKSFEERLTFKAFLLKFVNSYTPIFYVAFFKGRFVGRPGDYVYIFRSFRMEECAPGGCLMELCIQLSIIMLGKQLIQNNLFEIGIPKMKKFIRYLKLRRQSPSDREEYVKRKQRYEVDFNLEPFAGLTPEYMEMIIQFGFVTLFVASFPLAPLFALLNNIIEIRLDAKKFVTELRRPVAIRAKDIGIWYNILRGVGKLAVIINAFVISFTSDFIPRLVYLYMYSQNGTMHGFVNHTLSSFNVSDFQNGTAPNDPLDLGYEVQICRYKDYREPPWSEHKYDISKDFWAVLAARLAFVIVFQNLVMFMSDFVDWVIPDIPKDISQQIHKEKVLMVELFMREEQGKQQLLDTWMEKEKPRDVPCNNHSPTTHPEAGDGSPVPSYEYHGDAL
# ANO1 activ – TMEM16A chloride channel activators or potentiators, primary screen, cell-based, HTS. B-score at 10 µM. HEK293 TMEM16A/YFP-H148Q/I152L, iodide quench fluorescence; hits give low values. hit rate 0.3% among 340,000. AID 623877, 2012. Anoctamin-1 (Mus musculus), Q8BHY3;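 active means fluorescence-ratio B-score plate-corrected deviation score at least 3 library SD below zero, with starting fluorescence score within 5 deviations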;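 further: channel opened by trigger with iodide after compound preincubation; score built on the fluorescence ratio of max minus min over baseline; more negative score means more quench and so TMEM16A activation or potentiation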
# CHT allo act – CHT positive allosteric modulators, primary screen, cell-based, membrane potential dye, choline EC20; High affinity choline transporter 1 (Homo sapiens), Q9GZV3; CHT-expressing cells; hits give high values; LV-AA mutant CHT in HEK293 cells; B-score at 10 µM; hit rate 0.49% among 310,000;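 active means initial fluorescence not abnormally high and integrated response B-score, plate-corrected, over 3 SD above library mean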
# TMEM16A reconf – TMEM16A chloride channel inhibitors, confirmation, cell-based, re-confirmation. AID 652189, 2013. shares compounds with TMEM16A inh. hit rate 39% among 2,300. inhibition, % at 10 µM. HEK293 TMEM16A/YFP-H148Q, iodide quench fluorescence; ionomycin added to raise cell calcium;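 active means mean duplicate percent inhibition, scaled so buffer wells are 0 and the reference blocker 100, over three buffer SD above buffer mean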
# HEK293 Ca mobil – calcium mobilization in TMEM16A/YFP HEK293 cells, confirmation, counter-screen for TMEM16A inhibitor project; shares compounds with TMEM16A inh; Fluo4 calcium mobilization; calcium response (% of ionomycin), % at 10 µM; hit rate 2% among 2,300;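 active means duplicate-averaged calcium signal over 20% of the ionomycin maximum, relative to buffer baseline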;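 further: each well's signal is peak minus trough fluorescence divided by its pre-addition baseline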
# YFP-HEK293 quench – iodide YFP quench changes in parental YFP-HEK293, counter-screen for TMEM16A inhibitor project, cell-based; YFP ratio F(max-min)/F0 at 10 µM; ionomycin; shares compounds with TMEM16A inh; 2,300 tested, under 10 active;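 active means yellow fluorescent protein signal ratio exceeding the buffer control mean by over 5 SD of those controls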;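 further: ratio is mean of duplicate wells from kinetic YFP trace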
# ClC-1 inh – ClC-1 chloride channel inhibition, selectivity assay for TMEM16A inhibitor project, cell-based, voltage-dependent ClC-1; shares compounds with TMEM16A inh; CHO ClC-1-YFP, iodide influx fluorescence quench; iodide control reads 0, buffer control 100; ratio percent, % at 10 µM; 2,300 tested, under 10 active;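 active means duplicate-mean ratio percent above the mean of iodide-only control wells, which defines zero, plus 5 of their SD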;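 further: higher percent means stronger block of ClC-1 iodide influx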
# Numbers stand for hits; i = inactive; nt = not tested or not shown. A selection: hits, their analogues and other compounds. The true share with any hit is near 2.3%.
SMILES,CHT block,TMEM16A inh,ANO1 activ,CHT allo act,TMEM16A reconf,HEK293 Ca mobil,YFP-HEK293 quench,ClC-1 inh
CC1c2cc3c(cc2CCN1C(=O)c1ccc(Cl)cc1)OCCCO3 (stereo unspecified),i,25,i,i,i,i,i,i
CC(C)(CNC(=O)c1ccc([N+](=O)[O-])c(Cl)c1)CNC(=O)c1ccc([N+](=O)[O-])c(Cl)c1,i,100,i,i,i,i,i,i
Cc1ccc(C)c(N2CCN(S(=O)(=O)c3ccc4c(c3)CC(C)N4C(=O)C3CC3)CC2)c1 (stereo unspecified),i,i,i,i,i,i,i,i
CCOc1ccc2c(c1)c1nnc(SCC(=O)NC3CC3)nc1n2C,i,i,i,i,nt,nt,nt,nt
C=CCOc1cccc(C(=O)Nc2ncn[nH]2)c1,i,i,i,i,nt,nt,nt,nt
Cc1ccc[n+](Cc2ccc([N+](=O)[O-])cc2)c1,i,i,i,i,nt,nt,nt,nt
COc1ccc(NC(=S)Nc2cccc([N+](=O)[O-])c2)cc1,i,i,i,i,nt,nt,nt,nt
CCOC(=O)c1csc(NC(=O)CSc2nnnn2-c2ccc(OC)cc2)n1,i,i,i,i,nt,nt,nt,nt
O=C(O)c1cccnc1SCC(=O)N1CCCc2ccccc21,i,i,i,i,nt,nt,nt,nt
C/C(N)=C(/C#N)C(=O)CSc1nnc(COc2cc(C)ccc2C)o1,i,i,i,i,nt,nt,nt,nt
COc1ccc(C(=O)Nc2c(N)nc(SCC(=O)NCC3CCCO3)[nH]c2=O)cc1 (stereo unspecified),i,i,i,i,nt,nt,nt,nt
CCCCOC(=O)Nc1nnc(COc2ccccc2)s1,i,25,i,i,i,i,i,i
COc1cccc(C(=O)NC2CCN(C(=O)N3CCCCC3)CC2)c1,i,25,i,i,i,i,i,i
O=C(Nc1ccc(S(=O)(=O)NC2=NCCCCC2)cc1)c1ccc2ccccc2n1,i,i,i,i,nt,nt,nt,nt
COc1ccc(/C=N/Nc2nnc(Cc3ccccc3)c(=O)[nH]2)cc1,i,i,i,i,i,i,i,i
CCOc1ccc(Nc2cc(Nc3ccccc3OCC)nc(C=C(C#N)C#N)n2)cc1,i,i,i,i,i,i,i,i
COc1ccc(Br)cc1C(=O)Nc1ccccc1N1CCCC1,i,100,i,i,24%,i,i,i
NC(=O)C1CCN(C2=C(Cl)C(=O)c3ccccc3C2=O)CC1,i,100,i,i,28%,i,i,i
CCCCCCOC(=O)CC1CC(C(C)=O)C1(C)C (stereo unspecified),nt,nt,i,nt,nt,nt,nt,nt
CCN1CCN(c2nnc(-c3ccc(C)cc3)c3ccccc23)CC1,i,i,i,i,nt,nt,nt,nt
CCOC(=O)N1CCC(N2Cc3cccc(C(=O)NC(C)c4ccc5c(c4)OCCO5)c3C2=O)CC1 (stereo unspecified),i,i,i,i,nt,nt,nt,nt
O=C1OCCC1Sc1nc2ccccc2n1Cc1ccccc1 (stereo unspecified),i,i,i,i,nt,nt,nt,nt
CC1Cc2cc(-c3csc(NC(=O)Cc4cccs4)n3)ccc2N1S(C)(=O)=O (stereo unspecified),i,25,i,i,22%,i,i,i
CSCC[C@H](NC(=O)OC(C)(C)C)C(=O)N1CCC(C(=O)NCC(=O)Nc2ccc(C)cc2)CC1,i,i,i,i,i,i,i,i
CC(=O)N1CCSc2ccc(S(=O)(=O)NCCc3ccc(Cl)cc3)cc21,i,100,i,i,34%,i,i,i
SMILES,CHT block,TMEM16A inh,ANO1 activ,CHT allo act,TMEM16A reconf,HEK293 Ca mobil,YFP-HEK293 quench,ClC-1 inh
COc1ccc(C)cc1-n1nnnc1SCc1csc(C)n1,i,i,i,i,nt,nt,nt,nt
CCc1ccc([C@@H]2CC=C(C(=O)O)[C@H](c3ccc(F)cc3)N2S(=O)(=O)c2ccc(C)cc2)cc1,i,100,i,i,i,i,i,i
Nc1cc(S(=O)(=O)Nc2ccc(Cl)cc2)ccc1N1CCOCC1,i,25,i,i,i,i,i,i
Cc1ccc[n+](CC(=O)c2ccc(NC(=O)c3ccccc3)cc2)c1C,i,i,i,i,nt,nt,nt,nt
O=C(C1CCC1)N1CCc2cc(S(=O)(=O)N3CCN(c4ccccn4)CC3)ccc21,i,i,i,i,i,i,i,i
CCc1ccc(S(=O)(=O)/N=C2\C=C(Nc3ccc(C(=O)O)cc3)C(=O)c3ccccc32)cc1,-7.2,100,i,i,23%,i,i,i
Cc1cccc(C(=O)NC2CCN(S(=O)(=O)c3ccc(F)cc3)CC2)c1,i,i,i,i,nt,nt,nt,nt
CCOc1cccc(CN2CCCC(CCC(=O)NCc3ccccc3F)C2)c1O (stereo unspecified),i,i,i,i,nt,nt,nt,nt
O=C(CSc1ccc2nnc(-c3ccccc3)n2n1)NCc1ccco1,i,100,i,i,i,i,i,i
O=C(Oc1cccc(Nc2ncnc3ccccc23)c1)c1ccccc1Cl,i,100,i,i,18%,i,i,i
O=C(NCc1ccc(Cl)cc1Cl)c1ccccn1,i,25,i,i,i,i,i,i
O=C(CSc1nc2[nH]ncc2c(=O)[nH]1)Nc1cccc([N+](=O)[O-])c1,i,i,i,i,nt,nt,nt,nt
CCN(CC1COc2ccccc2O1)C(=S)NC1CC2CCC1C2 (stereo unspecified),i,100,i,i,i,i,i,i
CCOC(=O)N1CCC(NC(=O)C2CCCN(Cc3nc(-c4cccc(C)c4)oc3C)C2)CC1 (stereo unspecified),i,25,i,i,i,i,i,i
COc1cccc(C(C[N+](=O)[O-])c2c(C)[nH]n(-c3ccccc3)c2=O)c1 (stereo unspecified),i,i,i,i,nt,nt,nt,nt
CCOCCCNc1nc2c(C)cccn2c(=O)c1/C=C1\SC(=S)N(CC(C)C)C1=O,i,i,i,i,i,i,i,i
C=CCn1c(SCC(=O)NCc2ccc3c(c2)OCO3)nc2scc(-c3ccc(F)cc3)c2c1=O,i,i,i,i,nt,nt,nt,nt
CSc1nc2sc3c(c2c2nnnn12)CCCC3,i,100,i,i,i,i,i,i
Cc1cc(=O)c2ccc(C(F)(F)F)cc2[nH]1,i,i,i,i,nt,nt,nt,nt
CC(=Nc1cccc(C)c1)c1sc2ccccc2c1O,i,i,i,i,i,i,i,i
COc1ccc(S(=O)(=O)N2CCCCCC2)cc1C(=O)N(C)Cc1c(F)cccc1Cl,nt,nt,i,nt,nt,nt,nt,nt
